What all share (test): PBM; 200 nM protein, PBS
Common to all, as to conditions: dsDNA, one strand shown

The target of assay [1] is T1, PAX4 (Homo sapiens, UniProt O43316 9-242).
T1 sequence: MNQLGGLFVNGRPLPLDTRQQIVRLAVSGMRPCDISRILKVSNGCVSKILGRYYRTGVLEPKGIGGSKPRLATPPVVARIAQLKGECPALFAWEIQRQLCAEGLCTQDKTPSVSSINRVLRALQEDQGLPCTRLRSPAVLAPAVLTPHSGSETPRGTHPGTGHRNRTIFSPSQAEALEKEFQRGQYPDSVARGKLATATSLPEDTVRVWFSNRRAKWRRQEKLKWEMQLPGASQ

Assay [2] has as its target ALX1 (Homo sapiens, UniProt Q15699 118-204, L144V).
Assay [3] addresses ALX1 (Homo sapiens, UniProt Q15699 118-204, L144R).
For assay [4], the target named is T2, PAX4 (Homo sapiens, UniProt O43316 9-242, F177V).
T2 sequence: T1 sequence with F169V

The target in assay [5] is T3, PAX4 (Homo sapiens, UniProt O43316 9-242, F177Y).
T3 sequence: T1 sequence with F169Y

Assay [6] has as its target ALX1 (Homo sapiens, UniProt Q15699 118-204).
The next assay concerns the target T4, VENTX (Homo sapiens, UniProt O95231 78-163, Y115F).
T4 sequence: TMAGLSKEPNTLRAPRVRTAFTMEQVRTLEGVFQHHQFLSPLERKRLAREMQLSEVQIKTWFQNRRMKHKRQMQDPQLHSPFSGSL

The target of assay [7] is T5, SIX6 (Homo sapiens, UniProt O95475 114-200, T165P).
T5 sequence: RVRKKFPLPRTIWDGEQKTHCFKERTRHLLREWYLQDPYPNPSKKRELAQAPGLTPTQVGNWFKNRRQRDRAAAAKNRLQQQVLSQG

The target in assay [8] is T6, SIX6 (Homo sapiens, UniProt O95475 114-200, L167M).
T6 sequence: T5 sequence with P52T, L54M

Another assay deals with T7, NKX2-4 (Homo sapiens, UniProt Q9H2Z4 175-261).
T7 sequence: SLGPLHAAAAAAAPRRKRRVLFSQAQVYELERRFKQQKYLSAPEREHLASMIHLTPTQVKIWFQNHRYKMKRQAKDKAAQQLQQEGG

The target of assay [9] is T8, PAX4 (Homo sapiens, UniProt O43316 9-242, R227W).
T8 sequence: T1 sequence with R219W

The target in assay [10] is T9, SIX6 (Homo sapiens, UniProt O95475 114-200, L143M).
T9 sequence: T5 sequence with L30M, P52T

Assay [11] addresses T10, SIX6 (Homo sapiens, UniProt O95475 114-200, L143I).
T10 sequence: T5 sequence with L30I, P52T

The target of assay [12] is T11, SIX6 (Homo sapiens, UniProt O95475 114-200, T165I).
T11 sequence: T5 sequence with P52I

Substitutions are numbered along the chain they refer to.

Sequence of ALX1 (Homo sapiens, UniProt Q15699 118-204, L144V) (Q15699 118-204 L144V): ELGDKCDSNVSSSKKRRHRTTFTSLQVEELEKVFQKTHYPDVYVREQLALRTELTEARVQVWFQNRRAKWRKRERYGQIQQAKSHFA
Sequence of ALX1 (Homo sapiens, UniProt Q15699 118-204, L144R) (Q15699 118-204 L144R): as the sequence (Q15699 118-204 L144V) above, with V27R counted along it
Sequence of ALX1 (Homo sapiens, UniProt Q15699 118-204) (Q15699 118-204): as the sequence (Q15699 118-204 L144V) above, with V27L counted along it

Regarding ACGGATAA, the binding signal with PAX4 [1] was 10.8 upbm affinity estimate (log intensity, higher = more binding, comparable within an allelic series); with ALX1 [2], 8.5 upbm affinity estimate (log intensity, higher = more binding, comparable within an allelic series); in the assay with ALX1 [3], 8.23 upbm affinity estimate (log intensity, higher = more binding, comparable within an allelic series); in the assay with PAX4 [4], 10.1 upbm affinity estimate (log intensity, higher = more binding, comparable within an allelic series); in the assay with PAX4 [5], 10.2 upbm affinity estimate (log intensity, higher = more binding, comparable within an allelic series); with ALX1 [6], 8.73 upbm affinity estimate (log intensity, higher = more binding, comparable within an allelic series).
Regarding CCGATTTA, the binding signal with VENTX was 9.97 upbm affinity estimate (log intensity, higher = more binding, comparable within an allelic series).
On the same count and under the same terms, with ATCGATCA the figure was 9.96 upbm affinity estimate (log intensity, higher = more binding, comparable within an allelic series); with CGATTAGA, 10.8 upbm affinity estimate (log intensity, higher = more binding, comparable within an allelic series).
Regarding ATTTTTAC, in the assay with PAX4 [1], the binding signal was 10.5 upbm affinity estimate (log intensity, higher = more binding, comparable within an allelic series).
On to AAGGATCC, for which the binding signal with SIX6 [7] is 9.15 upbm affinity estimate (log intensity, higher = more binding, comparable within an allelic series).
As to CGGATACC, the binding signal with SIX6 [7] is 9.26 upbm affinity estimate (log intensity, higher = more binding, comparable within an allelic series).
On the same count and under the same terms, in the case of ACCGGATC it was 9.31 upbm affinity estimate (log intensity, higher = more binding, comparable within an allelic series); in that of CAGGATCA, 9.29 upbm affinity estimate (log intensity, higher = more binding, comparable within an allelic series).
For the sequence AAATCGGT, in the assay with VENTX, the binding signal was 9.94 upbm affinity estimate (log intensity, higher = more binding, comparable within an allelic series).
On to CGGATATA, for which, in the assay with SIX6 [8], the binding signal is 10.8 upbm affinity estimate (log intensity, higher = more binding, comparable within an allelic series).
Regarding ACTACTAG, in the assay with NKX2-4, the binding signal is 11.1 upbm affinity estimate (log intensity, higher = more binding, comparable within an allelic series).
For AGGTATAT, the binding signal with SIX6 [8] was 10.8 upbm affinity estimate (log intensity, higher = more binding, comparable within an allelic series).
Consider CGTTATGC, for which the binding signal with PAX4 [1] is 10.3 upbm affinity estimate (log intensity, higher = more binding, comparable within an allelic series); in the assay with PAX4 [9], 9.97 upbm affinity estimate (log intensity, higher = more binding, comparable within an allelic series).
On to CGTATCGC, for which the binding signal with SIX6 [8] is 10 upbm affinity estimate (log intensity, higher = more binding, comparable within an allelic series).
CCAATCAG: the binding signal in the assay with PAX4 [1] is 10.5 upbm affinity estimate (log intensity, higher = more binding, comparable within an allelic series); in the assay with PAX4 [4], 9.65 upbm affinity estimate (log intensity, higher = more binding, comparable within an allelic series); with PAX4 [5], 9.83 upbm affinity estimate (log intensity, higher = more binding, comparable within an allelic series); with PAX4 [9], 9.74 upbm affinity estimate (log intensity, higher = more binding, comparable within an allelic series).
Turning to ATATACCA, the binding signal in the assay with SIX6 [8] is 10.7 upbm affinity estimate (log intensity, higher = more binding, comparable within an allelic series).
The same measure, in the same setting: in the case of CACGTATC it was 10.2 upbm affinity estimate (log intensity, higher = more binding, comparable within an allelic series).
As for CCACGTTA, the binding signal in the assay with PAX4 [1] is 10.7 upbm affinity estimate (log intensity, higher = more binding, comparable within an allelic series); in the assay with PAX4 [4], 10.1 upbm affinity estimate (log intensity, higher = more binding, comparable within an allelic series); with PAX4 [5], 10.1 upbm affinity estimate (log intensity, higher = more binding, comparable within an allelic series); in the assay with PAX4 [9], 10.2 upbm affinity estimate (log intensity, higher = more binding, comparable within an allelic series).
In the case of GGGATATA, the binding signal with SIX6 [8] was 10.8 upbm affinity estimate (log intensity, higher = more binding, comparable within an allelic series).
With CGACACCA, the binding signal with SIX6 [8] was 9.52 upbm affinity estimate (log intensity, higher = more binding, comparable within an allelic series).
Consider GGGGGATA, for which the binding signal with SIX6 [8] was 10.8 upbm affinity estimate (log intensity, higher = more binding, comparable within an allelic series).
GAGATATA: in the assay with SIX6 [8], the binding signal was 10.8 upbm affinity estimate (log intensity, higher = more binding, comparable within an allelic series).
Take ACTAACTA: the binding signal in the assay with PAX4 [1] was 10.8 upbm affinity estimate (log intensity, higher = more binding, comparable within an allelic series); with PAX4 [4], 10.1 upbm affinity estimate (log intensity, higher = more binding, comparable within an allelic series); with PAX4 [5], 10.1 upbm affinity estimate (log intensity, higher = more binding, comparable within an allelic series); with PAX4 [9] it was 10.2 upbm affinity estimate (log intensity, higher = more binding, comparable within an allelic series).
Turning to ACCGATAC, the binding signal in the assay with SIX6 [8] is 10.2 upbm affinity estimate (log intensity, higher = more binding, comparable within an allelic series).
On to GTATCGAC, for which, in the assay with SIX6 [8], the binding signal is 9.96 upbm affinity estimate (log intensity, higher = more binding, comparable within an allelic series).
As to ATTTTGGA, the binding signal with PAX4 [1] was 10.5 upbm affinity estimate (log intensity, higher = more binding, comparable within an allelic series); in the assay with PAX4 [5], 10 upbm affinity estimate (log intensity, higher = more binding, comparable within an allelic series).
As to ATATACCC, the binding signal with SIX6 [8] was 11.1 upbm affinity estimate (log intensity, higher = more binding, comparable within an allelic series); with SIX6 [10], 10.9 upbm affinity estimate (log intensity, higher = more binding, comparable within an allelic series); in the assay with SIX6 [11], 10.4 upbm affinity estimate (log intensity, higher = more binding, comparable within an allelic series); with SIX6 [12] it was 11 upbm affinity estimate (log intensity, higher = more binding, comparable within an allelic series).
Regarding GTATCGGA, the binding signal in the assay with SIX6 [8] is 10.1 upbm affinity estimate (log intensity, higher = more binding, comparable within an allelic series).
In the case of GTATCGAA, in the assay with SIX6 [8], the binding signal was 10.2 upbm affinity estimate (log intensity, higher = more binding, comparable within an allelic series).
On the same count and under the same terms, in the case of AATATACC it was 10.9 upbm affinity estimate (log intensity, higher = more binding, comparable within an allelic series).
With AAAACCAT, the binding signal with PAX4 [1] was 10.5 upbm affinity estimate (log intensity, higher = more binding, comparable within an allelic series); with PAX4 [5], 9.98 upbm affinity estimate (log intensity, higher = more binding, comparable within an allelic series); with PAX4 [9], 10.1 upbm affinity estimate (log intensity, higher = more binding, comparable within an allelic series).
Turning to TTAGTCAA, the binding signal with PAX4 [1] was 10.9 upbm affinity estimate (log intensity, higher = more binding, comparable within an allelic series); with PAX4 [4], 10.1 upbm affinity estimate (log intensity, higher = more binding, comparable within an allelic series); with PAX4 [5] it was 10.2 upbm affinity estimate (log intensity, higher = more binding, comparable within an allelic series); with PAX4 [9] it was 10.2 upbm affinity estimate (log intensity, higher = more binding, comparable within an allelic series).
Consider GGCGATAC, for which the binding signal with SIX6 [8] is 10.1 upbm affinity estimate (log intensity, higher = more binding, comparable within an allelic series).
For the sequence CGTATCGA, in the assay with SIX6 [8], the binding signal was 10 upbm affinity estimate (log intensity, higher = more binding, comparable within an allelic series).
Turning to CGTATCAG, the binding signal in the assay with SIX6 [8] was 10.2 upbm affinity estimate (log intensity, higher = more binding, comparable within an allelic series).
Regarding GGTATCGA, in the assay with SIX6 [8], the binding signal is 10.4 upbm affinity estimate (log intensity, higher = more binding, comparable within an allelic series).
Regarding AATAACGG, the binding signal with PAX4 [1] was 10.8 upbm affinity estimate (log intensity, higher = more binding, comparable within an allelic series); in the assay with PAX4 [4] it was 10 upbm affinity estimate (log intensity, higher = more binding, comparable within an allelic series); in the assay with PAX4 [5] it was 10.1 upbm affinity estimate (log intensity, higher = more binding, comparable within an allelic series); with PAX4 [9], 10.1 upbm affinity estimate (log intensity, higher = more binding, comparable within an allelic series).
As to CATATCGA, in the assay with SIX6 [8], the binding signal was 10.2 upbm affinity estimate (log intensity, higher = more binding, comparable within an allelic series).
As for CCATATCG, the binding signal in the assay with SIX6 [8] is 10.1 upbm affinity estimate (log intensity, higher = more binding, comparable within an allelic series).
Same read-out and setting: with CCGTATCG the figure was 9.97 upbm affinity estimate (log intensity, higher = more binding, comparable within an allelic series).
In the case of TATATCCA, the binding signal with SIX6 [8] is 10.7 upbm affinity estimate (log intensity, higher = more binding, comparable within an allelic series).
Regarding GTTAACCA, the binding signal was 10.5 upbm affinity estimate (log intensity, higher = more binding, comparable within an allelic series) with PAX4 [1]; 9.85 upbm affinity estimate (log intensity, higher = more binding, comparable within an allelic series) with PAX4 [4]; 9.89 upbm affinity estimate (log intensity, higher = more binding, comparable within an allelic series) with PAX4 [5]; 9.96 upbm affinity estimate (log intensity, higher = more binding, comparable within an allelic series) with PAX4 [9].
As for ATCTATAC, the binding signal with SIX6 [8] was 10.7 upbm affinity estimate (log intensity, higher = more binding, comparable within an allelic series); with SIX6 [11], 10.4 upbm affinity estimate (log intensity, higher = more binding, comparable within an allelic series); in the assay with PAX4 [5], 10.4 upbm affinity estimate (log intensity, higher = more binding, comparable within an allelic series).
